An excerpt weighted towards active compounds, which were near 4.1% of everything screened.
DAX1 inh-1 = NR0B1 (DAX1) inhibition; P51843; HEK293 Gal4-DAX1 luciferase reporter, luminescence; inhibition, % at 6.75 µM; hit rate 0.99% among 340,000;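 active = inhibition above the mean over all tested compounds plus 3 SD, cut at about 4.2% in these data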;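 note: inhibition shows as a rise in luminescence from relieved DAX1 repression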
Target sequence (P51843 207-470 limits assumed): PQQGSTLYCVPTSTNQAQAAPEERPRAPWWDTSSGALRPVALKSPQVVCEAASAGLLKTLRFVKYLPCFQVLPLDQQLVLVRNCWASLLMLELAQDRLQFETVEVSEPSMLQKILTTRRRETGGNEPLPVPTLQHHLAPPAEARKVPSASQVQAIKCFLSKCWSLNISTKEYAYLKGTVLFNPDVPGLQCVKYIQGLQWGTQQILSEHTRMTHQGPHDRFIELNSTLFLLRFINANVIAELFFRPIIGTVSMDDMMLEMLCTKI
DAX1 inh-2 = DAX1 (NR0B1) inhibition, primary screen. HEK293T StAR-luciferase reporter, SF-1/DAX-1 repression relief. inhibition, % at 6.8 µM. hit rate 1.1% among 370,000. AID 652010;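 active = inhibition above the mean over all tested compounds plus 3 SD, cut at about 3.6% in these data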;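 note: higher inhibition means more luminescence from relief of DAX-1 repression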
hcDAF12 agonist = H. contortus DAF-12 activation, primary screen | HEK293 hcDAF-12 lit1-tk-luc reporter, luminescence; 0% DMSO, 100% Δ7-dafachronic acid | activation, % at 6.8 µM | hit rate 1.4% among 370,000 | AID 652067;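 active = activation above the mean of all tested compounds plus 3 SD, cut at about 5.5% in these data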
hgDAF-12 ag = hgDAF-12 agonism, primary luciferase screen; HEK293 GAL4-hgDAF12 UAS-luciferase reporter, agonist luminescence; normalized to butyrate control; activation, % at 6.8 µM; hit rate 1.8% among 370,000; AID 687014;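 active = activation above a cutoff set at the mean of all screened compounds plus 3 SD, cut at about 10% in these data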
ssDAF12 agonist = activates DAF-12 receptor from parasite S. stercoralis; HEK293 ssDAF-12/GRIP1 lit1-tk-luc reporter, luminescence; % of 3 µM dafachronic acid response; activation, % at 6.8 µM; hit rate 1% among 370,000; AID 652126;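 active = activation above the mean over all tested compounds plus 3 SD, cut at about 0.9% in these data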
Hits are given with their value; – = inactive; · = no result shown.

SMILES | DAX1 inh-1 | DAX1 inh-2 | hcDAF12 agonist | hgDAF-12 ag | ssDAF12 agonist
COc1cccc(OC[C@@H](O)CN2CCC(C(O)(c3ccccc3)c3ccccc3)CC2)c1 | · | – | – | – | –
CCOc1ccc(-n2c(SCC(=O)Nc3ccccc3-c3ccccc3)nnc2-c2cccs2)cc1 | · | – | – | – | –
Cc1cc(C)cc(NC(=O)C(Sc2ncnc3ccccc23)c2ccccc2)c1 (configuration not stated) | – | – | 6.4 | – | –
CC(C)(C)OC(=O)NCc1ccccc1/C=C/S(=O)(=O)NCCc1ccccc1 | · | – | – | – | –
COC(=O)c1cc(-c2ccc(F)c(Cl)c2)c(=O)n2c1CCC2 | · | – | – | – | –
COc1ccc(C(=O)CCNc2ccc(F)cc2)cc1 | 5.2 | – | – | – | –
CC(C)c1ccc(C2OCCCO2)cc1 | – | – | – | – | –
Cc1ccc(Cl)cc1NC(=S)NN | · | – | – | – | 0.9
COc1ccc(/C(C)=N/NC(=O)Cn2nc([N+](=O)[O-])cc2C)cc1 | 4.5 | – | – | – | –
C[C@H]1CCCC(=O)N[C@@H](c2ccccc2)[C@@H](C)CCCC(=O)N[C@H]1c1ccccc1 | · | – | – | – | –
NS(=O)(=O)c1cc(C(=O)OCC(=O)Nc2ccc(Cl)cc2[N+](=O)[O-])ccc1Cl | – | – | – | – | –
C/C(=N\OC(=O)c1ccc(F)cc1)c1nccs1 | – | – | – | – | 1.1
Cc1ccc(-n2nc(C)c3c(C)cc(=O)[nH]c32)cc1 | – | – | – | – | 3.5
O=C(Nc1ccc(C(=O)O)cc1)/C(=C\C=C\c1ccccc1)NC(=O)c1ccccc1Cl | – | 4.3 | – | – | –
Cc1cccc(OCC(=O)NCC(=O)N=Nc2c(O)[nH]c3ccc([N+](=O)[O-])cc23)c1 | 6.1 | – | – | – | –
Cn1c(-c2ccc(F)cc2)cc2onc(-c3c(F)cccc3Cl)c2c1=O | – | – | – | 11 | –
Cc1cc(OCC(=O)NC(C)C)cc(C)c1Br | 4.4 | – | – | – | –
COC(=O)[C@]12C[C@H](CC(=O)NCC3CCCCC3)C(=O)N(Cc3cccc4ccccc34)C1=C[C@H](C(C)C)O[C@@H]2C1CC1 | · | – | – | – | –
N/C(=N\OC(=O)C1CCCCC1)c1ccncc1 | – | – | – | – | –
Cc1cc(=O)n2c3c(c4c(cc13)c(CN(C)C)cc(=O)n4C)OC2 | – | – | – | – | –
COC(=O)c1cc(NC(=O)NC2CCCCN(Cc3cccc(Cl)c3)C2=O)cc(C(=O)OC)c1 (configuration not stated) | · | – | – | – | –
Cc1cc(C)c(S(=O)(=O)Nc2nnc(CC(C)C)s2)c(C)c1 | 4.4 | – | – | – | –
CCNC(=S)NNC(=O)CSc1nnc(-c2ccccc2)n1-c1ccc(Cl)cc1 | · | – | – | – | –
O=C(N/N=C/c1ccncc1)c1ccccn1 | – | – | – | – | –
C=CCN1[C@@H](C)COc2cc(N3CCSCC3)ccc2S1(=O)=O | · | – | – | – | –
SMILES | DAX1 inh-1 | DAX1 inh-2 | hcDAF12 agonist | hgDAF-12 ag | ssDAF12 agonist
O=S1(=O)N=C(Nc2nc3c(s2)CCCC3)c2ccccc21 | – | – | – | 11 | –
O=C(CN1C(=O)S/C(=C\C=C\c2ccccc2)C1=O)Nc1ccccc1C(=O)O | – | – | – | – | –
CCCC(=O)Nc1ccc(NC(=O)c2ccco2)c(OC)c1 | – | 3.7 | – | – | –
S=c1nc[nH]c2c1[nH]c1ccccc12 | – | – | – | – | –
Cc1cc(C)c2nc3sc(C(=O)N4CCOCC4)c(N)c3cc2c1 | – | 4.1 | 5.7 | – | –
CCN1CCN(c2ncnc3c2cnn3-c2ccc(Cl)cc2)CC1 | – | – | – | 12 | –
COC(=O)C[C@H]1CC[C@@H]2[C@@H](COc3ccc(NS(=O)(=O)c4ccccc4Cl)cc3C(=O)N2C)O1 | · | – | – | – | –
CC(C)c1cc(C(=O)N(C2CCCCC2)C2CCCCC2)no1 | · | – | – | – | –
CSc1nc2ccc(NC(=O)c3cc4ccccc4o3)cc2s1 | – | – | – | 12 | –
O=C(NC1CC1)C1=C[C@H](c2ccc3c(c2)OCO3)C[C@H](OCc2ccc(CO)cc2)O1 | – | – | – | 10.8 | –
COc1ccc(NC(=O)COC(=O)c2ccc(Cl)c(S(N)(=O)=O)c2)c([N+](=O)[O-])c1 | 5.0 | – | – | – | –
CS(=O)(=O)c1ccc(Cl)c(NC(=O)CN2CCCC2c2ccc3c(c2)OCCCO3)c1 (configuration not stated) | – | – | – | 10.9 | –
CCOc1ccccc1C(O)C1=CC(=O)c2ccccc2C1=O (configuration not stated) | – | – | 6.2 | – | –
Cc1ccc(-c2cc(C(=O)NCCCn3ccnc3)no2)cc1 | – | – | – | – | –
Cn1c(SCC(=O)CC(=O)Nc2ccccc2)nnc1-c1ccc(O)cc1 | – | – | – | – | –
CN(Cc1ccccc1)C(=O)OCc1cn(Cc2ccc(F)c(F)c2)nn1 | · | – | – | – | –
COc1cc(NC(=O)C2CCCN2S(=O)(=O)c2cccc3cccnc23)cc(OC)c1OC (configuration not stated) | 4.6 | – | – | – | –
CC(C)(C)C1(O)CC(C(F)(F)F)=NN1C(=O)CCCc1ccccc1 (configuration not stated) | 4.6 | – | – | – | –
O=[N+]([O-])c1ccc2nc(-c3ccc(Cl)cc3)n(OCc3ccccc3)c2c1 | – | – | – | – | –
O=C(NCCc1ccccc1)c1ccc2c(c1)OCCO2 | – | – | – | – | –
COc1ccc(C)cc1S(=O)(=O)NCC(c1ccc2c(c1)OCO2)N1CCN(C)CC1 (configuration not stated) | – | 3.7 | – | – | –
Cc1nn(-c2ccccc2)c2[nH]c(=O)cc(C(F)F)c12 | – | – | – | – | –
CC1=Nc2ccccc2N=C(NC(=O)CN2CCN(c3ccccc3)CC2)C1c1ccccc1 (configuration not stated) | – | – | – | – | –
COC(=O)c1ccc(Cn2ccc3ccc(-c4ccc5ccn(Cc6ccc(OC)cc6)c5c4)cc32)cc1 | · | – | – | – | –
COCC(=O)Nc1ccc2c(c1)OCO2 | – | – | – | – | –
SMILES | DAX1 inh-1 | DAX1 inh-2 | hcDAF12 agonist | hgDAF-12 ag | ssDAF12 agonist
O=c1c([N+](=O)[O-])c(Cl)c2ccccc2n1Cc1ccccc1 | · | · | – | – | –
COc1ccc(O)c(C(=O)c2cnn(-c3ccccn3)c2)c1 | – | – | – | – | –
O=S1(=O)c2c(NCc3ccco3)cccc2Oc2ccccc2CN1Cc1cn(Cc2ccc(C(F)(F)F)cc2)nn1 | · | – | – | – | –
COc1ccc(S(=O)(=O)N2CCCCCC2)cc1 | – | – | – | – | –
Cc1nn(-c2ccccc2)c2sc(C(=O)N3CCOCC3)cc12 | – | – | 6.5 | – | 1.3
O=c1[nH]c(-c2ccc(O)cc2)nc2scc(-c3cccs3)c12 | – | – | – | 12.6 | –
O=C(NC1CC1)c1cc(-c2ccccn2)nc2ccccc12 | – | – | – | – | –

Screening data: PubChem, The Scripps Research Institute Molecular Screening Center
